For 20 compounds, growth inhibition, inhibition and outcome results are on record in PubChem BioAssay.

A number with no mark means an inactive call. For some of these results: Results with a measured potency or affinity are listed apart. Active and inactive are the calls of the source. Unless noted, the rule behind the calls is not given here.

Experiment [1] is described as follows: antimalarial activity against Dd2 strain (AID 2302;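 active = growth inhibition above 50% at the single 2 µM test dose, taken to imply half-maximal potency below 2 µM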;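 note: 0% = DMSO untreated growth and 100% = chloroquine plus artemisinin killed control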). The note with it: P. falciparum Dd2 in RBCs, LDH growth readout, 72 h; at 2 µM; stronger effect = higher value.
Experiment [2] is described as follows: human hepatoma cell viability loss – ATP luminescence, cytotoxicity control for P. falciparum antimalarial project, primary screen (AID 2303;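 active = inhibition above 50%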;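 note: 0% = DMSO wells and 100% = digitonin-killed cells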). The note with it: HepG2 viability, 24-48 h, at 10 µM, stronger effect = higher value.
Experiment [3] deals with L-lactate dehydrogenase (Plasmodium falciparum (isolate CDC / Honduras)) (UniProt Q27743). As to the kind of experiment: PfLDH activity inhibition – cell lysate, 3D7 strain, counter-screen for P. falciparum growth inhibition project (AID 2304).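 Note: 0% = vehicle and 100% = reference inhibitor.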 The note with it: P. falciparum 3D7 crude extract, LDH APAD/NBT absorbance; at 2 µM; stronger effect = higher value. On the technique in general: A counterscreen serves to expose hits that act by an unwanted route or on another target.

The nature of experiment [4]: inhibition of 3D7 malaria parasite growth – strain 3D7 (AID 2306).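 Note: 0% = DMSO wells and 100% = chloroquine plus artemisinin control wells.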 The note with it: P. falciparum 3D7 erythrocytic growth, LDH absorbance, 72 h; at 2 µM; stronger effect = higher value.
Experiment [5] deals with Calcium-dependent protein kinase 1 (Plasmodium falciparum (isolate 3D7)) (UniProt P62344). Nature of the experiment: PfCDPK1 kinase inhibitors, biochemical, TCAMS library (AID 1159585; cut-off not given, nearly all actives have IC50 up to about 0.98 µM;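 note: inhibitors leave more ATP so luminescence rises with inhibition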). The note with it: recombinant PfCDPK1, Kinase-Glo ATP depletion luminescence. (In Kinase-Glo more light means more ATP remaining.)
Experiment [6] deals with Plasmodium falciparum protein kinase 6 (PK6, PF3D7_1337100) (UniProt Q8IDW1). As to the kind of experiment: PfPK6 kinase inhibitors, biochemical, TCAMS library (AID 1159586). The note with it: recombinant PfPK6, Kinase-Glo ATP depletion luminescence.
Experiment [7] concerns the target Protein kinase 7 (PK7), Plasmodium falciparum 3D7 (PF3D7_0213400) (UniProt Q7YTF7). As to the kind of experiment: inhibition of Plasmodium PK7 catalytic activity – biochemical, TCAMS antimalarial set, Kinase-Glo luminescence (AID 1159587). The note with it: recombinant PfPK7, Kinase-Glo ATP depletion luminescence.
In experiment [8] the target is Calcium-dependent protein kinase 4 (Plasmodium falciparum (isolate 3D7)) (UniProt Q8IBS5). As to the kind of experiment: PfCDPK4 kinase inhibitors, biochemical, TCAMS library (AID 1159588; cut-off not given, nearly all actives have IC50 up to about 0.91 µM). The note with it: recombinant PfCDPK4, Kinase-Glo ATP depletion luminescence.
Sequence of Calcium-dependent protein kinase 4 (Plasmodium falciparum (isolate 3D7)) (Q8IBS5 whole entry, looked up): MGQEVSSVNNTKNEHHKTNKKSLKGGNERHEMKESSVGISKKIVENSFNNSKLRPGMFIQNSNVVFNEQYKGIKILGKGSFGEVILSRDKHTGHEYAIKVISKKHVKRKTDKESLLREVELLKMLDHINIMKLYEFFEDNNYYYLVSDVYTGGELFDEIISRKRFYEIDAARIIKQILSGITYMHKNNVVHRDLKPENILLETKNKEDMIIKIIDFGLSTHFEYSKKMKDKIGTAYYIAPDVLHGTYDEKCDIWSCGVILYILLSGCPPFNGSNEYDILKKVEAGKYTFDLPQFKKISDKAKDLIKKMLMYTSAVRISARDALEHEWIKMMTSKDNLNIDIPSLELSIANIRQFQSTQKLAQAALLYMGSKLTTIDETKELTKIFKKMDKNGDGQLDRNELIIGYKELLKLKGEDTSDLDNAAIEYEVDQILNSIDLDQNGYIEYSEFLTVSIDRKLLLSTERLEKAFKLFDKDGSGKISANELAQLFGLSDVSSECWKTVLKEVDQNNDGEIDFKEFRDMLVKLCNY

Sequence of L-lactate dehydrogenase (Plasmodium falciparum (isolate CDC / Honduras)) (Q27743 whole entry, looked up): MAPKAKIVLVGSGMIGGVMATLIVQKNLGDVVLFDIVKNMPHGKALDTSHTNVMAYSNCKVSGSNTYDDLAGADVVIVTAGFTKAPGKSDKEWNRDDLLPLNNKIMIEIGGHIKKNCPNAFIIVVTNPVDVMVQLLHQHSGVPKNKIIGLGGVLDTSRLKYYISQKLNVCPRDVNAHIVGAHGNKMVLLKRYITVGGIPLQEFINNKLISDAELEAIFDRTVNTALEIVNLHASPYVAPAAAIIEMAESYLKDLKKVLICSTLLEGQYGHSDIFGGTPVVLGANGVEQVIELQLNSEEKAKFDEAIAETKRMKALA
Sequence of Protein kinase 7 (PK7), Plasmodium falciparum 3D7 (PF3D7_0213400) (Q7YTF7 1-343): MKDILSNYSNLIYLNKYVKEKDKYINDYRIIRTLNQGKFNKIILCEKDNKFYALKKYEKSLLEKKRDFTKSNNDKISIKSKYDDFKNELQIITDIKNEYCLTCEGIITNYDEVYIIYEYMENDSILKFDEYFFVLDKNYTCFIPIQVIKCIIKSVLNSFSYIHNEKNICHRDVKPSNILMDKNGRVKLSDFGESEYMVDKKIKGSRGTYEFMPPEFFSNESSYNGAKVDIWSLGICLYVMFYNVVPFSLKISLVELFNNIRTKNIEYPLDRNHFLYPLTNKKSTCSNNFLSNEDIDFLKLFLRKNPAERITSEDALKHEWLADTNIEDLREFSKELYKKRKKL
Sequence of Calcium-dependent protein kinase 1 (Plasmodium falciparum (isolate 3D7)) (P62344 whole entry, looked up): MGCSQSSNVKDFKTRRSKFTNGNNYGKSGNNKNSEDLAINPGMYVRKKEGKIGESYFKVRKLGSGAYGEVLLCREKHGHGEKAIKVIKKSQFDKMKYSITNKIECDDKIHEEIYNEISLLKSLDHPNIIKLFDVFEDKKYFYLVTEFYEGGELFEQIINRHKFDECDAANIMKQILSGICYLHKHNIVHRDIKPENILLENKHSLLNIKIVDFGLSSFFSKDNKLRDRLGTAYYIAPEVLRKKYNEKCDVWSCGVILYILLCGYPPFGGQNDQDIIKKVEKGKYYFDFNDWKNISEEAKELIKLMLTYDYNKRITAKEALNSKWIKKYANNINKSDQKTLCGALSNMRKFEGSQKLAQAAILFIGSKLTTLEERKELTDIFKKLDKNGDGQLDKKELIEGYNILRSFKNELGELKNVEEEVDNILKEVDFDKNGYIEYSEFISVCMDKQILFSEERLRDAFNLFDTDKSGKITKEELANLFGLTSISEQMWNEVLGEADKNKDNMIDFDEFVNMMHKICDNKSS
Sequence of Plasmodium falciparum protein kinase 6 (PK6, PF3D7_1337100) (Q8IDW1 1-305): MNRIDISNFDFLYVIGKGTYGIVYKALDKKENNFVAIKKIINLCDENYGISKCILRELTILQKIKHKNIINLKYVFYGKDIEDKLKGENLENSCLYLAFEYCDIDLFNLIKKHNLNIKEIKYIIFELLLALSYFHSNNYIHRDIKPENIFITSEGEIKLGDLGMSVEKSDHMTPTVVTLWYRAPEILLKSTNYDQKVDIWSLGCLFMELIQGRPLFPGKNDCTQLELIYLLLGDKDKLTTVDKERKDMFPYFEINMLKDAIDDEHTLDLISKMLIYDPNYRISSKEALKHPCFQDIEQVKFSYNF

In general, inhibition refers to the relative decrease from the control value, in per cent. Consider `O=C(Nc1cccc(CN2CCCN(Cc3cccc(O)c3)CC2)c1)c1ccc(Cl)c(Cl)c1`, for which the growth inhibition in experiment [1] is 79% (active); in experiment [4] it was 102% (active). Further, the figures for the inhibition in experiment [2] and in experiment [3] were 25% and 2%, respectively. In addition, the result in experiment [5], in experiment [6], in experiment [7] and in experiment [8] was inactive.
On to `Cc1ccc(N2C(N)=NC(N)=NC2c2ccccc2)cc1` (stereo not given), for which the growth inhibition in experiment [1] is 1%; in experiment [4], 94% (active). The inhibition is 11% in experiment [2] and -1% in experiment [3]. In addition, the result in experiment [5], in experiment [6], in experiment [7] and in experiment [8] was inactive.
For `Cc1cc2nc(-c3ccc(/C=C/C(=O)NCc4ccc(Cl)c(Cl)c4)cc3)[nH]c2cc1C`, the growth inhibition in experiment [1] is 83% (active); in experiment [4], 98% (active). The inhibition was 32% in experiment [2] and -1% in experiment [3]. In addition, the result in experiment [5], in experiment [6], in experiment [7] and in experiment [8] was inactive.
As to `CC(C)C[C@H](NC(=O)c1ccc(OCCN2CCOCC2)cc1)C(=O)N[C@H](/C=N/N1CCN(C)C1=O)CCc1ccccc1`, the figures for the growth inhibition in experiment [1] and in experiment [4] were 65% (active) and 90% (active), respectively. Moreover, the inhibition in experiment [2] and in experiment [3] was 3% each time. Besides, the outcome in experiment [5], in experiment [6], in experiment [7] and in experiment [8] was inactive.
On to `CCC(C)(C)n1c(C)cc2c3c(N)nc(N)nc3ccc21`, for which the growth inhibition was 85% (active) in experiment [1] and 97% (active) in experiment [4]. For the same compound, the inhibition in experiment [2] was 69% (active); in experiment [3], 1%. Also, the result in experiment [5], in experiment [6], in experiment [7] and in experiment [8] was inactive.
Turning to `COc1ccc(C(=O)C2CCN(CCCCNC(=O)c3ccc(NC(=O)c4ccc(Cl)cc4)cc3)CC2)c(OC)c1`, the growth inhibition was 13% in experiment [1] and 98% (active) in experiment [4]. Moreover, the inhibition in experiment [2] was 47%; in experiment [3], 4%. The result in experiment [5], in experiment [6], in experiment [7] and in experiment [8] was inactive.
As to `CC(C)c1cc(Oc2c(I)cc(CCN=C(N)N)cc2I)ccc1O`, the growth inhibition was 54% (active) in experiment [1] and 98% (active) in experiment [4]. Moreover, the inhibition in experiment [2] is 19%; in experiment [3], 3%. Besides, the outcome in experiment [5], in experiment [6], in experiment [7] and in experiment [8] was inactive.
Turning to `COc1ccc(NC(=O)[C@H](Cc2ccccc2)Nc2cc(C)nc(NCCc3ccccc3)n2)cc1`, the results for the growth inhibition in experiment [1] and in experiment [4] were 83% (active) and 98% (active), respectively. Also, the inhibition was 6% in experiment [2] and -1% in experiment [3]. Moreover, the outcome in experiment [5], in experiment [6], in experiment [7] and in experiment [8] was inactive.
On to `CCC[C@]1(C)CSc2ccccc2[C@@H](c2ccccc2)N1`, for which the growth inhibition in experiment [1] was 2%; in experiment [4], 87% (active). Further, the inhibition is 60% (active) in experiment [2] and -3% in experiment [3]. The result in experiment [5], in experiment [6], in experiment [7] and in experiment [8] was inactive.
For `CCOC(=O)C(=O)N1c2ccc(OCC)cc2-c2c(ssc2=S)C1(C)C`, the growth inhibition in experiment [1] is 100% (active); in experiment [4] it was 99% (active). Moreover, the results for the inhibition in experiment [2] and in experiment [3] were 5% and -4%, respectively. The outcome in experiment [5], in experiment [6], in experiment [7] and in experiment [8] was inactive.
As for `COc1ccc2nccc([C@@H](O)CN3CCC(NCc4cc5cccc(OC)c5o4)CC3)c2c1`, the results for the growth inhibition in experiment [1] and in experiment [4] were 81% (active) and 99% (active), respectively. Moreover, the inhibition in experiment [2] was 10%; in experiment [3] it was -8%. Moreover, the result in experiment [5], in experiment [6], in experiment [7] and in experiment [8] was inactive.
In the case of `Cc1nc(-c2cccc(C(=O)Nc3cnc4ccccc4c3)c2)no1`, the values for the growth inhibition in experiment [1] and in experiment [4] were 12% and 85% (active), respectively. Also, the inhibition is 15% in experiment [2] and -10% in experiment [3]. For the same compound, the outcome in experiment [5], in experiment [6], in experiment [7] and in experiment [8] was inactive.
Turning to `c1cncc(CCNCc2cccc(-c3ccc(-c4nc5ccccc5[nH]4)s3)c2)c1`, the growth inhibition in experiment [1] was 97% (active); in experiment [4], 100% (active). Moreover, the inhibition in experiment [2] is 8%; in experiment [3], -1%. Further, the outcome in experiment [5], in experiment [6], in experiment [7] and in experiment [8] was inactive.
For the compound `O=C(Cc1cccnc1)Nc1cccc(-c2cccc(-c3nc4ccc(C(F)(F)F)cc4[nH]3)c2)c1`, the growth inhibition in experiment [1] is 38%; in experiment [4], 99% (active). The inhibition in experiment [2] was 42%; in experiment [3] it was -7%. For the same compound, the outcome in experiment [5], in experiment [6], in experiment [7] and in experiment [8] was inactive.
Take `Cc1cccc2[nH]c(-c3cccc(-c4ccc(C(=O)NCCc5ccc(O)c(=O)[nH]5)cc4)c3)nc12`: the growth inhibition in experiment [1] was 30%; in experiment [4], 85% (active). Further, the values for the inhibition in experiment [2] and in experiment [3] were 20% and -1%, respectively. In addition, the outcome in experiment [5], in experiment [6], in experiment [7] and in experiment [8] was inactive.
Turning to `O=[N+]([O-])c1cc(/C=N/Nc2nc3ccccc3[nH]2)ccc1O`, the growth inhibition in experiment [1] is 14%; in experiment [4] it was 98% (active). Also, the figures for the inhibition in experiment [2] and in experiment [3] were -7% and -5%, respectively. In addition, the outcome in experiment [5], in experiment [6], in experiment [7] and in experiment [8] was inactive.
With `CC1(C)CC(NCCCCCCCOc2ccc(OCc3ccccc3)cc2)CC(C)(C)N1`, the growth inhibition in experiment [1] was 73% (active); in experiment [4], 100% (active). In addition, the inhibition was 99% (active) in experiment [2] and 0% in experiment [3]. The outcome in experiment [5], in experiment [6], in experiment [7] and in experiment [8] was inactive.
Regarding `CC(C)CNCc1cccc(-c2cccc(CNC3CCN(Cc4ccccc4)CC3)c2)c1`, the figures for the growth inhibition in experiment [1] and in experiment [4] were 99% (active) and 102% (active), respectively. Moreover, the inhibition in experiment [2] is 32%; in experiment [3], -2%. The result in experiment [5], in experiment [6], in experiment [7] and in experiment [8] was inactive.
Regarding `Oc1ccc(Br)cc1C(O)CNCc1ccccc1OCc1ccccc1` (stereo not given), the growth inhibition is 100% (active) in experiment [1] and 101% (active) in experiment [4]. Further, the inhibition in experiment [2] is 25%; in experiment [3], 4%. The result in experiment [5], in experiment [6], in experiment [7] and in experiment [8] was inactive.
For the compound `CCCCCN1CCC(NS(=O)(=O)c2cccc(C(=O)Nc3ccc(C(F)(F)F)cc3)c2)C1` (stereo not given), the growth inhibition in experiment [1] is 5%; in experiment [4] it was 95% (active). The inhibition is 45% in experiment [2] and -3% in experiment [3]. In addition, the result in experiment [5], in experiment [6], in experiment [7] and in experiment [8] was inactive.
